Measured values reported in PubChem BioAssay (Tox21).
Results filed as inconclusive are left out. The source made the active and inactive calls. Calls follow the shape of the dose curve; as a rule, active = well fitted curve in the direction sought with a large enough effect in the repeat runs; inconclusive = weak or mixed curves; inactive = no such curve, though single readings can be large; an effect the other way counts as inactive or inconclusive.

test: qHTS RealTime-Glo MT Cell Viability Assay in HepG2 cells - 16 hour (AID 1224885); settings: RealTime-Glo luminescence; series mostly up to 76.8 µM; activity change, negative = cytotoxic: at the top concentration
Method in brief: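 Real-time, nonlytic viability: 600 HepG2 cells/well mixed with NanoLuc enzyme plus prosubstrate; 5 h settle, compound (DMSO) added by pintool; luminescence monitored over 40 h at 37 C.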
% is scaled to controls: 0 for no effect and ±100 for the full control effect.
Also: nearly all actives have a fitted effect of over 50% in size.

Row | SMILES | activity change, negative = cytotoxic
1 | C=CC(=O)NCOCC(C)C | -9.1% (inactive)
2 | CC(C)C(OC(=O)c1ccccc1)C(C)(C)COC(=O)c1ccccc1 (configuration not stated) | -11.2% (inactive)
3 | C=CCNc1nc(NCC=C)nc(N2CCN(C(c3ccc(F)cc3)c3ccc(F)cc3)CC2)n1 | -16.2% [at 35.3 µM] (inactive)
4 | CCCCN(CCCC)C(=S)SSC(=S)N(CCCC)CCCC | -9.27% (inactive)
5 | Fc1ccccc1[C@@H](F)COC1CCC(Nc2ncnc3[nH]ncc23)CC1 (some centres not stated) | -17.1% (inactive)
6 | CC1=CC(O)CC(C)(C)C1 (configuration not stated) | 4.2% (inactive)
7 | O=c1[nH]c2ccc(S(=O)CCN3CCC(Cc4ccc(F)cc4)CC3)cc2o1 (configuration not stated) | -9.98% (inactive)
8 | CCOC(=O)N1CCC(n2c(=O)[nH]c3cc(Cl)ccc32)CC1 | -7.77% [at 35.3 µM] (inactive)
9 | NC(=O)N(O)[C@@H]1C=C[C@H](Oc2cccc(Oc3ccc(F)cc3)c2)C1 | -25.9% (inactive)
10 | CCCCC(CC)C(=O)OCCOCCOCCOCCOC(=O)C(CC)CCCC (configuration not stated) | -16% (inactive)
11 | O=[N+]([O-])c1cccc(S(=O)(=O)NCCNS(=O)(=O)c2cccc([N+](=O)[O-])c2)c1 | -3.99% [at 35.3 µM] (inactive)
12 | CC(C)(C)C(=O)O | 0.579% (inactive)
13 | C(=C\c1ccccc1)/CN1CCN(C(c2ccccc2)c2ccccc2)CC1 | -23.6% [at 35.3 µM] (inactive)
14 | CC1CC(=O)NN=C1c1ccc(NCC(C)(C)NCC(O)COc2cc(Cl)ccc2C#N)cc1 (configuration not stated) | -2.86% [at 35.3 µM] (inactive)
15 | CC(CCc1ccc2c(c1)OCO2)NN (configuration not stated) | 0.212% [at 35.3 µM] (inactive)
16 | CCCCCCCCCOC(C)=O | 1.63% (inactive)
17 | O=C(CCC1CCN(Cc2ccccc2)CC1)c1ccc2c(c1)NCCCC2 | -9.78% [at 35.3 µM] (inactive)
18 | CCCCCCOC(=O)C(C)C | 1.91% (inactive)

Row | SMILES | activity change, negative = cytotoxic
19 | CCCOC(=O)c1ccc(C(=O)OCCC)nc1 | 0.491% (inactive)
20 | CO/N=C1\CN(c2nc3c(cc2F)c(=O)c(C(=O)O)cn3C2CC2)CC1CN (configuration not stated) | 1.11% [at 35.3 µM] (inactive)
21 | CCCCCCCCCCCC[N+](C)(C)CCCS(=O)(=O)[O-] | 0.524% (inactive)
22 | C/C=C/C=C/CCCCCCCO | -15.1% (inactive)
23 | CCOC(=O)CC(=O)C(=O)OCC | -16.6% (inactive)
24 | O=C1NCCN1 | 1.48% (inactive)
25 | Nc1nccs1 | 0.489% (inactive)
26 | Cc1ccc(Nc2nccc(N(C)c3ccc4c(C)n(C)nc4c3)n2)cc1S(N)(=O)=O | -0.292% [at 35.3 µM] (inactive)
27 | O=S1OCCO1 | 1.38% (inactive)
28 | CC1CC(O)CC(C)(C)C1 (configuration not stated) | 0.158% (inactive)
29 | CC(=O)[C@H]1CC[C@H]2[C@@H]3C[C@H](C)C4=CC(=O)CC[C@]4(C)[C@H]3[C@@H](O)C[C@]12C | -4.28% [at 35.3 µM] (inactive)
30 | CC(=O)Oc1ccc2c(c1)CC[C@@H]1[C@@H]2CC[C@]2(C)[C@@H](O)CC[C@@H]12 | -13.1% [at 35.3 µM] (inactive)
31 | CNC(=O)N(c1ccccc1)c1ccccc1 | -0.286% (inactive)
32 | CC(=O)OCC(=O)[C@H]1CC[C@H]2[C@@H]3CCC4=CC(=O)CC[C@]4(C)[C@H]3CC[C@]12C | -7.67% [at 35.3 µM] (inactive)
33 | CCCCCCCCCCCC[N+](C)(C)CC(=O)[O-] | -6.57% (inactive)
34 | CCCC1C(CC)=CC(CC)=CN1c1ccccc1 (configuration not stated) | -3.33% (inactive)
35 | C1COCO1 | 2.57% (inactive)
36 | O=C(c1ccc(O)cc1)c1ccc(Cl)cc1 | -2.61% (inactive)

test: qHTS RealTime-Glo MT Cell Viability Assay in HEK293 cells - 24 hour (AID 1224886); settings: RealTime-Glo luminescence; series mostly up to 76.8 µM; activity change, negative = cytotoxicity: at the top concentration; also: potency is read from the fitted curve at half-maximal effect; as to activity change, negative = cytotoxicity: top concentration of the series differs between compounds
Method in brief: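 Cells + reagent dispensed (600 cells/well, HEK293) → 5 h at 37 C/5% CO2 → 23 nL compound in DMSO pinned → 40 h at 37 C → luminescence read at 0, 8, 16, 24, 32, 40 h.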

Row | SMILES | activity change, negative = cytotoxicity | Potency
37 | C=CC(=O)NCOCC(C)C | -9.66% (inactive) | 
38 | C=CCNc1nc(NCC=C)nc(N2CCN(C(c3ccc(F)cc3)c3ccc(F)cc3)CC2)n1 | -14.7% [at 35.3 µM] (inactive) | 
39 | CCCCN(CCCC)C(=S)SSC(=S)N(CCCC)CCCC |  | 48.5 µM (active)
40 | Fc1ccccc1[C@@H](F)COC1CCC(Nc2ncnc3[nH]ncc23)CC1 (some centres not stated) |  | 21.9 µM (active)
41 | CC1=CC(O)CC(C)(C)C1 (configuration not stated) | 9.47% (inactive) | 
42 | CC(C)(C)C(=O)O | 6.07% (inactive) | 
43 | COc1cc2ncnc(Nc3ccc(F)c(Cl)c3)c2cc1OCCCN1CCOCC1 |  | 9.52 µM (active)
44 | CC(CCc1ccc2c(c1)OCO2)NN (configuration not stated) | 2.23% [at 35.3 µM] (inactive) | 
45 | O=C(N[C@@H](c1ccccc1)[C@@H]1CCCCN1)c1cccc(C(F)(F)F)c1Cl |  | 24.5 µM (active)
46 | CCCCCCCCCOC(C)=O | -6.88% (inactive) | 
47 | CCCCCCOC(=O)C(C)C | 8.57% (inactive) | 
48 | CCCOC(=O)c1ccc(C(=O)OCCC)nc1 | 4.54% (inactive) | 
49 | CO/N=C1\CN(c2nc3c(cc2F)c(=O)c(C(=O)O)cn3C2CC2)CC1CN (configuration not stated) | 2.01% [at 35.3 µM] (inactive) | 
50 | CCCCCCCCCCCC[N+](C)(C)CCCS(=O)(=O)[O-] | -5.32% (inactive) | 
51 | O=C1NCCN1 | 5.85% (inactive) | 
52 | Cc1ccc(Nc2nccc(N(C)c3ccc4c(C)n(C)nc4c3)n2)cc1S(N)(=O)=O |  | 1.51 µM (active)
53 | O=S1OCCO1 | 20.3% (inactive) | 
54 | CC1CC(O)CC(C)(C)C1 (configuration not stated) | 6.13% (inactive) | 
55 | CNC(=O)N(c1ccccc1)c1ccccc1 | -0.728% (inactive) | 
56 | CCCCCCCCCCCC[N+](C)(C)CC(=O)[O-] | 5.14% (inactive) | 
57 | CCCC1C(CC)=CC(CC)=CN1c1ccccc1 (configuration not stated) |  | 13.8 µM (active)

test: qHTS RealTime-Glo MT Cell Viability Assay in HEK293 cells - 8 hour (AID 1224887); settings: RealTime-Glo luminescence; series mostly up to 76.8 µM; activity change, negative = cytotoxicity: at the top concentration; also: potency is read from the fitted curve at half-maximal effect; as to activity change, negative = cytotoxicity: top concentration of the series differs between compounds
Method in brief: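 HEK293 cells mixed with RealTime-Glo reagents (NanoLuc plus cell-permeant prosubstrate) at 600 cells/well, preincubated 5 h at 37 C/5% CO2, then given 23 nL compound in DMSO. Nonlytic luminescence from viable cells was read at 0, 8, 16, 24, 32 and 40 h.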

Row | SMILES | activity change, negative = cytotoxicity | Potency
58 | C=CC(=O)NCOCC(C)C | -9.01% (inactive) | 
59 | CC(C)C(OC(=O)c1ccccc1)C(C)(C)COC(=O)c1ccccc1 (configuration not stated) | -21.5% (inactive) | 
60 | CCCCN(CCCC)C(=S)SSC(=S)N(CCCC)CCCC |  | 34.3 µM (active)
61 | CCCCC(CC)C(=O)OCCOCCOCCOCCOC(=O)C(CC)CCCC (configuration not stated) | -34.2% (inactive) | 
62 | O=[N+]([O-])c1cccc(S(=O)(=O)NCCNS(=O)(=O)c2cccc([N+](=O)[O-])c2)c1 | 1.67% [at 35.3 µM] (inactive) | 
63 | CC(C)(C)C(=O)O | 2.44% (inactive) | 
64 | C(=C\c1ccccc1)/CN1CCN(C(c2ccccc2)c2ccccc2)CC1 | -23.3% [at 35.3 µM] (inactive) | 
65 | COc1cc2ncnc(Nc3ccc(F)c(Cl)c3)c2cc1OCCCN1CCOCC1 |  | 10.7 µM (active)
66 | CC1CC(=O)NN=C1c1ccc(NCC(C)(C)NCC(O)COc2cc(Cl)ccc2C#N)cc1 (configuration not stated) | -21.3% [at 35.3 µM] (inactive) | 
67 | CC(CCc1ccc2c(c1)OCO2)NN (configuration not stated) | 1.22% [at 35.3 µM] (inactive) | 
68 | CCCCCCCCCOC(C)=O | 7.82% (inactive) | 
69 | O=C(CCC1CCN(Cc2ccccc2)CC1)c1ccc2c(c1)NCCCC2 |  | 9.52 µM (active)
70 | CCCCCCOC(=O)C(C)C | 2.22% (inactive) | 
71 | CCCOC(=O)c1ccc(C(=O)OCCC)nc1 | 2.72% (inactive) | 
72 | CO/N=C1\CN(c2nc3c(cc2F)c(=O)c(C(=O)O)cn3C2CC2)CC1CN (configuration not stated) | 0.159% [at 35.3 µM] (inactive) | 
73 | CCOC(=O)CC(=O)C(=O)OCC | -6.03% (inactive) | 
74 | O=C1NCCN1 | 6.28% (inactive) | 
75 | Nc1nccs1 | -0.406% (inactive) | 
76 | Cc1ccc(Nc2nccc(N(C)c3ccc4c(C)n(C)nc4c3)n2)cc1S(N)(=O)=O |  | 2.13 µM (active)
77 | O=S1OCCO1 | 13.9% (inactive) | 
78 | CC1CC(O)CC(C)(C)C1 (configuration not stated) | 0.862% (inactive) | 
79 | CC(=O)[C@H]1CC[C@H]2[C@@H]3C[C@H](C)C4=CC(=O)CC[C@]4(C)[C@H]3[C@@H](O)C[C@]12C | -21% [at 35.3 µM] (inactive) | 
80 | CNC(=O)N(c1ccccc1)c1ccccc1 | 3.81% (inactive) | 
81 | CCCCCCCCCCCC[N+](C)(C)CC(=O)[O-] | 6.71% (inactive) | 
82 | C1COCO1 | -1.92% (inactive) | 
